In the library only some 15% were active in any assay of this set; here they are far more common.
VP16 counter – VP16 counterscreen qHTS for inhibitors of ROR gamma transcriptional activity; Potency, µM (top dose mostly 53.6 µM), hits mostly inhibitors; actives 3.5% (n = 310,000); AID 2546, 2010; Drosophila S2 Gal4-VP16 UAS-luciferase, luminescence, 20 h;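 note: Gal4-VP16 expression switched on by copper sulfate through the metallothionein promoter; nearly all actives have a fitted effect of over 50% in size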
RORg inh – qHTS for inhibitors of ROR gamma transcriptional activity. Nuclear receptor ROR-gamma (Mus musculus), P51450. Drosophila S2 Gal4-RORgamma UAS-luciferase reporter, 20 h. Potency, µM (highest dose often 53.6 µM), actives largely listed as inhibitors. actives 5.4% (n = 310,000). AID 2551, 2010; note: nearly all actives have a fitted effect of over 60% in size
Target sequence (P51450 whole entry, looked up, the tested form may be a part): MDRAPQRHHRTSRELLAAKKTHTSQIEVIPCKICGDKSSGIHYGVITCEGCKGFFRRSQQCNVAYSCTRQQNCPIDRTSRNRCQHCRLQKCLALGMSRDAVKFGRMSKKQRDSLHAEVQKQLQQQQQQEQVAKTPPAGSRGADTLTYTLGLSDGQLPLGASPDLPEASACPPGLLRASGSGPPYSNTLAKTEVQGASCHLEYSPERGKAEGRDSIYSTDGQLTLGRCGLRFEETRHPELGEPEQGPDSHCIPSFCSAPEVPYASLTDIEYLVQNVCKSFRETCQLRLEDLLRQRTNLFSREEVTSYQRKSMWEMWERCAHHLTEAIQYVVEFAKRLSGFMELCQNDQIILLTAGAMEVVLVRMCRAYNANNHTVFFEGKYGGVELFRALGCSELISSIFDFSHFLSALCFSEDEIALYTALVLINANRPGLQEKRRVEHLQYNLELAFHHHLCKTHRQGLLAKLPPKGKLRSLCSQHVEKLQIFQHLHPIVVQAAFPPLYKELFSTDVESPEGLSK
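ROR gamma transcriptional activity was tracked as Gal4-UAS luciferase output in stably transfected Drosophila Schneider cells, with compound added 1 hr before 700 uM copper sulfate induction and a 20 hr ambient-temperature incubation.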
12-LOX inh – Primary qHTS assay for inhibitors of human arachidonate 12S-lipoxygenase (ALOX12): Round 2; Potency, µM (titrated, usually from 108 µM), most hits filed as inhibitors; actives 1.1% (n = 580,000); Polyunsaturated fatty acid lipoxygenase ALOX12 (Homo sapiens), P18054; purified 12hLO, xylenol orange hydroperoxide absorbance
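Purified human 12hLO (150 nM final) in 25 mM Hepes, 0.01% Triton X-100, pH 7.0 was preincubated 15 min at room temperature with compound. Then 40 uM arachidonic acid was added, 30 min. Hydroperoxide was read by Fe-XO absorbance ratio 573/405 nm.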
ELG1 DNA repair – qHTS screen for small molecules that inhibit ELG1-dependent DNA repair in human embryonic kidney (HEK293T) cells expressing luciferase-tagged ELG1. HEK293T ELG1-luciferase reporter, luminescence, 16 h; DNA damage induced by 5-fluorouridine. Potency, µM (series often up to 46.1 µM), most hits filed as inhibitors. actives 2.3% (n = 330,000); note: nearly all actives have a fitted effect of over 55% in size
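Reporter activity after DNA damage by 5-fluorouridine is monitored. Compound-treated cells incubate 16 hr at 37 °C, then ONE-Glo is added for 30 min before luminescence reading.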
DT40 TDP1 no CPT – qHTS for Inhibitors of human tyrosyl-DNA phosphodiesterase 1 (TDP1): qHTS in cells in absence of CPT; Potency, µM (titrated, usually from 46.2 µM), usual class: inhibitors; actives 15% (n = 420,000); DT40 Tdp1-/- hTDP1 cells, no CPT, ATP luminescence, 48 h; note: nearly all actives have a fitted effect of over 55% in size
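Luminescent ATP content (CellTiter-Glo) served as the growth readout. Knockout chicken DT40 cells expressing human TDP1 were exposed to compounds without camptothecin for a minimum 48 hr at 37 °C.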
TDP1 cell CPT – qHTS for Inhibitors of human tyrosyl-DNA phosphodiesterase 1 (TDP1): qHTS in cells in presence of CPT | chicken DT40 Tdp1-/-;hTDP1 cells + 20 nM CPT, ATP luminescence, 48 h | Potency, µM (doses to about 46.2 µM), usual class: inhibitors | actives 12% (n = 420,000) | AID 686979, 2013; note: nearly all actives have a fitted effect of over 55% in size
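Chicken DT40 Tdp1-/- cells complemented with human TDP1, 400 cells/well, exposed to compounds plus 20 nM camptothecin for at least 48 h at 37 C; viability read as ATP content by CellTiter-Glo luminescence.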
Each line names hits and unclear results; the compound was inactive in the other large screens. Calls come from the whole dose curve; as a rule, active = well fitted curve in the direction sought with a large enough effect; inconclusive = small, poorly fitted or top-dose-only effect, or another doubt; inactive = no such curve, though single readings can be large; an effect the other way counts as inactive or inconclusive.

CCN1C(=O)[C@H]2[C@@H](c3ccc(-c4ccc(Cl)c(Cl)c4)cc3)N[C@@](Cc3ccccc3)(C(=O)OC)[C@H]2C1=O	12-LOX inh inconclusive, DT40 TDP1 no CPT 14.6µM, TDP1 cell CPT 23.1µM (no result: VP16 counter, RORg inh)
C[C@@]12CCC3[C@@](CCC4[C@@]3(C)CCC[C@@]4(C)C(=O)NC3CCCCC3)(CC1=O)C2 (stereo not given in full)	DT40 TDP1 no CPT 23µM, TDP1 cell CPT 18µM (no result: VP16 counter, RORg inh)
CCCCCc1ccc(-c2ccc(C3CCC(CCC)C(C)C3)cc2)nc1 (stereo not given)	none (no result: VP16 counter, RORg inh, ELG1 DNA repair, DT40 TDP1 no CPT, TDP1 cell CPT)
Cc1c(CC(=O)NCCc2ccc(Cl)cc2)c(=O)oc2c(C)c3occ(C(C)(C)C)c3cc12	12-LOX inh inconclusive, DT40 TDP1 no CPT 21µM, TDP1 cell CPT inconclusive (no result: VP16 counter, RORg inh, ELG1 DNA repair)
COc1cc(NC(=O)Nc2cccc(Cl)c2)c(OC)cc1NC(=O)CN1CCCCC1	DT40 TDP1 no CPT inconclusive, TDP1 cell CPT 16µM (no result: VP16 counter)
COc1ccc(-c2nc3scc(CCNS(=O)(=O)c4c(C)noc4C)n3n2)cc1OC	DT40 TDP1 no CPT inconclusive (no result: VP16 counter, RORg inh, ELG1 DNA repair)
Cc1ccc(-c2c[n+](CC(=O)Nc3c(C)cccc3C)c3n2CCC3)cc1	ELG1 DNA repair inconclusive, DT40 TDP1 no CPT inconclusive, TDP1 cell CPT inconclusive
COC(=O)c1cn([C@H]2CO[C@H]3[C@@H]2OC[C@@H]3NC(=O)NC2CCCCC2)nn1	none (no result: VP16 counter, RORg inh, ELG1 DNA repair, DT40 TDP1 no CPT, TDP1 cell CPT)
COCCCNC(=O)C[C@@H]1C[C@@]2(C(=O)OC)CC(C)(C)CC=C2N(CCc2ccc(OC)c(OC)c2)C1=O	none (no result: VP16 counter, RORg inh, ELG1 DNA repair)
CCc1ccc(OC(=O)c2ccccc2I)cc1	none (no result: VP16 counter, RORg inh, ELG1 DNA repair, DT40 TDP1 no CPT, TDP1 cell CPT)
COc1ccc(S(=O)(=O)N2CCN(C)CC2)cc1NC(=O)c1ccccc1F	DT40 TDP1 no CPT inconclusive
COc1cccc(CNC(C)C)c1OCc1ccccc1	none (no result: VP16 counter, RORg inh, ELG1 DNA repair, DT40 TDP1 no CPT, TDP1 cell CPT)
Cc1ccccc1Nc1c(-c2cccnc2)nc2cccc(C)n12	12-LOX inh inconclusive, ELG1 DNA repair inconclusive, DT40 TDP1 no CPT 21µM, TDP1 cell CPT inconclusive
O=C(Nc1cc2c(cc1C(O)c1ccccc1)OCCO2)c1cccc(Br)c1 (stereo not given)	none (no result: VP16 counter, RORg inh, ELG1 DNA repair, DT40 TDP1 no CPT, TDP1 cell CPT)
CCCN(C)c1nccnc1OC1CCN(C(=O)c2ccc(F)cc2)C1 (stereo not given)	none (no result: VP16 counter, RORg inh, ELG1 DNA repair, DT40 TDP1 no CPT, TDP1 cell CPT)
COc1ccc(NC(=O)c2c(C)noc2-c2snnc2C)cc1	12-LOX inh inconclusive, ELG1 DNA repair inconclusive, DT40 TDP1 no CPT 21µM, TDP1 cell CPT inconclusive
COc1cc(NC(=O)C2=C(N3CCOCC3)/C(=C/c3ccc(Cl)cc3)CC2)cc(OC)c1OC	VP16 counter inconclusive, RORg inh inconclusive, ELG1 DNA repair 16.4µM, DT40 TDP1 no CPT 7.31µM, TDP1 cell CPT 6.51µM
COc1cccc(NCc2cc(=O)oc3cc(C)c(O)cc23)c1	12-LOX inh inconclusive, DT40 TDP1 no CPT inconclusive, TDP1 cell CPT inconclusive
O=C(NCC1CCCO1)c1ccccc1-c1nc(-c2ccccc2F)no1 (stereo not given)	none
Cc1coc2c(C)c3oc(=O)c(CC(=O)NCCc4ccc(Cl)cc4)c(C)c3cc12	DT40 TDP1 no CPT inconclusive, TDP1 cell CPT inconclusive (no result: VP16 counter, RORg inh, ELG1 DNA repair)
Cc1ccc(C(OCC(C)(C)C[N+](C)(C)C)c2ccccc2)cc1 (stereo not given)	12-LOX inh 45µM, ELG1 DNA repair inconclusive, DT40 TDP1 no CPT 5.2µM, TDP1 cell CPT 5.8µM
COC(=O)[C@@]12C[C@@H](CC(=O)NCCc3ccccc3OC)C(=O)N(CCc3ccc(OC)c(OC)c3)C1=CCC(C)(C)C2	DT40 TDP1 no CPT inconclusive, TDP1 cell CPT 23.1µM (no result: VP16 counter, RORg inh, ELG1 DNA repair)
COc1ccccc1-n1cc(C(=O)N[C@H](c2cnn(C)c2)C2CC(O)C2)cn1 (stereo not given in full)	none (no result: VP16 counter, RORg inh, ELG1 DNA repair, DT40 TDP1 no CPT, TDP1 cell CPT)
COc1ccc(-c2sc3cc4c(cc3c2-c2ccc(OCCN3CCCCC3)cc2)OCO4)cc1	DT40 TDP1 no CPT 21µM, TDP1 cell CPT 16µM (no result: VP16 counter, RORg inh, 12-LOX inh)
COCCCNc1nc2c(c(=O)n(C)c(=O)n2C)n1Cc1cccc(OC)c1	VP16 counter inconclusive, RORg inh inconclusive, ELG1 DNA repair 15µM, DT40 TDP1 no CPT 10µM, TDP1 cell CPT 18µM
CCn1c(SCC(N)=O)nc2sc3c(c2c1=O)CCCC3	VP16 counter inconclusive, RORg inh 11.2µM
Cc1ccc(C(=O)N/C(=C\c2ccc(-c3ccccc3[N+](=O)[O-])o2)C(=O)NCCCN(C)C)cc1	DT40 TDP1 no CPT 5.8µM, TDP1 cell CPT 5.2µM
CCOc1ccccc1NC(=O)c1c(NC(=O)COc2ccccc2)sc2c1CCCCC2	DT40 TDP1 no CPT 2.1µM, TDP1 cell CPT 2.1µM (no result: VP16 counter, RORg inh, ELG1 DNA repair)

Source: PubChem (National Center for Advancing Translational Sciences (NCATS))
